In PubChem BioAssay:
Calls of active or inactive are those of the source.

Assays:
[1] = compound effects on lung adenocarcinoma cell viability – A549, calcein-AM fluorescence, 48 h, basal, profiling panel (AID 1162); details: higher = more signal
[2] = compound effects on differentiated 3T3-L1 adipocyte viability – cell-based, 3T3-L1 adipocytes, calcein-AM fluorescence, 48 h, basal, profiling panel (AID 1163); details: 3T3-L1 adipocytes viability, higher = more signal
[3] = compound effects on hepatocellular carcinoma cell viability – HepG2, calcein-AM fluorescence, 48 h, basal, profiling panel (AID 1164); details: higher = more signal
[4] = compound effects on multiple myeloma cell viability – MM1S, calcein-AM fluorescence, 48 h, basal, profiling panel (AID 1165); details: higher = more signal;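 further: viability of MM1S multiple myeloma cells under basal unstimulated conditions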
[5] = calcein-AM signal in unstimulated myeloma cells – cell-based, calcein-AM fluorescence, 48 h, PK04 Diversity Set, profiling panel (AID 1166); details: RPMI8226 myeloma viability, higher = more signal;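 further: cells grown under basal conditions without added stimulus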
[6] = JC-1 mitochondrial signal, unstimulated HepG2 cells – cell-based, JC-1 fluorescence, 24 h, 100 nL compound, profiling panel (AID 1167); details: HepG2 mitochondrial potential, higher = more signal
[7] = JC-1 mitochondrial signal, unstimulated adipocytes – cell-based, JC-1 fluorescence, 3T3-L1 adipocytes, 24 h, 100 nL compound, profiling panel (AID 1168); details: JC-1 mitochondrial fluorescence, higher = more signal, called active from +8 up or from −8 down
[8] = JC-1 mitochondrial signal, unstimulated myeloma cells – cell-based, JC-1 fluorescence, RPMI8226, 24 h, 100 nL compound, profiling panel (AID 1169); details: JC-1 mitochondrial potential fluorescence, higher = more signal
[9] = JC-1 mitochondrial signal, unstimulated MM1S myeloma – cell-based, JC-1 fluorescence, 24 h, 100 nL compound, profiling panel (AID 1170); details: MM1S mitochondrial potential, higher = more signal
[10] = resazurin metabolic signal in A549 cells – cell-based, resazurin fluorescence, 24 h, PK04 Diversity Set, profiling panel (AID 1171); details: A549 viability, higher = more signal, called active from +8 up or from −8 down
Further: test concentration not given here.

Structure (SMILES)	z-score [1]	z-score [2]	z-score [3]	z-score [4]	z-score [5]	z-score [6]	z-score [7]	z-score [8]	z-score [9]	z-score [10]
CC(C)CCC[C@@H](C)[C@H]1CC[C@@]2(C)C3=C(CC[C@]12C)[C@@]1(C)CC[C@H](OC(=O)C(C)(C)C)C(C)(C)C1CC3 (stereo not given in full)	2.49	1.66	1.12	0.933	-0.129	1.15	0.39 (inactive)	0.363	-1.44	0.221 (inactive)
CCOC(=O)C1=CCC(c2cccc(Cl)c2)O1 (stereo not given)	-1	0.464	-0.531	-0.488	-1.15	-0.454	-0.627 (inactive)	0.96	-0.472	1.16 (inactive)
CO[C@H]1O[C@H](CO)[C@@H](OC(=O)Nc2ccc(C(F)(F)F)cc2)[C@H](OC(=O)Nc2ccccc2)[C@H]1OC(=O)Nc1ccccc1	-3.56	1.96	-5.2	-3.39	-4.45	-1.93	0.575 (inactive)	-1.27	-1.45	-6.31 (inactive)
C=CC[C@]1(C(=O)N2CCOCC2)N=C(c2ccc(OCCCO)cc2)O[C@H]1c1ccccc1CN=[N+]=[N-]	0.762	0.399	1.65	-0.0728	-1.62	1.48	0.114 (inactive)	-0.977	-0.508	-0.119 (inactive)
CCN(CC)c1ccc(N2CC=CC34O[C@@H]5/C=C\CCCOC(=O)C5[C@H]3C(=O)N(CCCCCO)[C@@H]4C2=O)cc1 (stereo not given in full)	0.147	0.184	0.481	-0.459	-0.711	-0.589	-0.267 (inactive)	0.0223	0.515	0.0257 (inactive)
CCOC(=O)C1=CC[C@@H](c2ccc(N(CC)CC)cc2)N(S(=O)(=O)c2ccc(C)cc2)[C@H]1c1ccc([N+](=O)[O-])cc1	-0.112	-1.19	0.203	-0.0595	-0.173	4.25	-0.114 (inactive)	-0.673	-0.609	0.325 (inactive)
[N-]=[N+]=Nc1ccccc1[C@@H]1OC(c2ccc(OCCCO)cc2)=N[C@]1(CCS(=O)(=O)c1ccccc1)C(=O)NCc1ccccc1	0.282	0.803	0.82	-0.723	-0.185	0.136	3.88 (inactive)	-1.03	-0.856	-0.725 (inactive)
C=C(COC)C(=O)CC[C@H](OC(=O)c1ccccc1-c1ccccc1C(=O)O)c1ccc(OCCO)cc1	-0.127	1.06	-0.626	-1.85	-0.385	-0.271	-0.328 (inactive)	-0.463	0.463	-0.276 (inactive)
CC(C)(C)OC(=O)CC[C@@]1(C(=O)N2CCCCC2)N=C(c2ccc(OCCCO)cc2)O[C@@H]1c1ccccc1N=[N+]=[N-]	0.611	-0.351	0.733	-0.993	-2.16	1.52	3.17 (inactive)	-1.1	-0.993	-0.328 (inactive)
C=CCOc1ccc([C@@H]2CC=C(C(=O)OCC)[C@H](c3cccc(Br)c3)N2S(=O)(=O)c2ccc(C)cc2)cc1	0.954	0.261	-0.508	0.394	-0.455	4.43	0.392 (inactive)	-0.957	-0.0677	-0.924 (inactive)
C=C(CCCC)/C(=C/C[C@H](OC(=O)c1ccncc1)c1ccc(CO)o1)c1cc(C(=O)OC)ccc1OC	-0.705	-0.0954	-0.677	-3.18	-1.04	-0.132	-0.991 (inactive)	-0.375	-0.207	-0.401 (inactive)
Cc1ccccc1C(O)C1C=CC2C(=O)N(Cc3ccccc3)C(=O)C2N1n1cnnc1 (stereo not given)	-1.2	0.194	-0.734	-0.742	0.0991	-0.406	0.525 (inactive)	-0.0549	-0.806	0.0882 (inactive)
CCCN1C(=O)[C@@]2(Cc3ccccc3)N=C(c3ccc(OCCCO)cc3)O[C@H]2c2ccccc21	-1.54	0.778	-1.7	-2.34	-4.32	-0.214	1.18 (inactive)	-1.27	-0.647	-0.232 (inactive)
CC(C)(C)OC(=O)CC[C@]1(C(=O)N2CCCCC2)N=C(c2ccc(OCCCO)cc2)O[C@H]1c1ccccc1CN=[N+]=[N-]	1.1	0.876	1.58	-2.99	-2.01	2.46	0.67 (inactive)	-0.983	0.358	-1.35 (inactive)
CCOc1cc(C(O)C2C=CC3C(=O)NC(=O)C3N2Nc2ccccn2)ccc1O (stereo not given)	-0.773	-1.5	-0.506	-0.369	-0.328	-1.87	-0.892 (inactive)	-0.0441	0.157	-0.923 (inactive)
COCCOC(=O)N1C(=O)[C@@]2(c3cc(C#CCNC(N)=O)ccc31)[C@H](C(N)=O)[C@H]1C(=O)O[C@H](c3ccccc3)[C@H](c3ccccc3)N1[C@@H]2c1ccc(OCCO)cc1	-0.304	-0.867	-0.392	-0.905	0.66	-2.81	0.441 (inactive)	-0.634	-0.602	0.452 (inactive)
COc1ccc([Si](C)(C)[C@@H]2[C@@H](CCO)O[C@]3(C(=O)N(Cc4ccc(N5C(=O)c6ccccc6Oc6ccccc65)cc4)c4ccccc43)[C@H]2C)cc1	-0.738	-0.703	-3.56	-2.31	-3.17	-0.42	0.462 (inactive)	-1.06	-1.68	-1.47 (inactive)
O=C(C=C(CC(O)c1cccc(Cl)c1)OCCF)OCCF (stereo not given)	0.595	0.642	0.989	0.947	-0.667	0.586	0.869 (inactive)	0.0309	-0.273	0.135 (inactive)
COCCOC(=O)N1C(=O)[C@@]2(c3cc(C#Cc4ccc(OC)cc4)ccc31)[C@H](C(=O)N1CCc3cc(OC)c(OC)cc3C1)[C@H]1C(=O)O[C@H](c3ccccc3)[C@H](c3ccccc3)N1[C@@H]2c1ccc(O)cc1	-0.0326	0.376	0.97	0.175	-0.393	-0.177	0.302 (inactive)	-0.185	0.516	0.361 (inactive)
CC(C)(C)OC(=O)CC[C@@]1(C(=O)N2CCCCC2)N=C(c2ccc(OCCCO)cc2)O[C@@H]1c1ccccc1CN=[N+]=[N-]	0.708	-0.125	1.25	-3.47	-0.624	2.12	-0.405 (inactive)	-0.863	-0.995	0.642 (inactive)
O=C1NC(=O)C2C1C=CC(C(O)CCc1ccccc1)N2Nc1ccccn1 (stereo not given)	-1.58	0.0058	1.23	0.87	1.02	-0.149	-0.382 (inactive)	0.282	0.228	-1.72 (inactive)
COC(=O)[C@]1(Cc2ccccc2N=[N+]=[N-])N=C(c2ccc(OCCCO)cc2)O[C@@H]1c1ccccc1	-3.71	0.561	-5.71	-3.66	-4.01	-2.54	0.911 (inactive)	-1.01	-2.86	-5.19 (inactive)
CCCCC(=C=CC[C@H](O)c1cccc(OCCO)c1)C[C@H](O)COCc1ccccc1	0.803	0.403	0.0132	-1.06	-0.63	0.214	0.254 (inactive)	0.746	-0.378	1.4 (inactive)
C[N+](C)(C)CCCCCCNC(=O)[C@H]1C[C@H]2C(=O)N3CCC[C@H]3C(=O)N2[C@H]1c1cccc(OCCO)c1	-0.538	-1.25	-0.684	0.429	0.512	-1.68	-0.416 (inactive)	-0.173	-0.167	0.558 (inactive)
O=C1C2C=CC(C(O)c3cccc4ccccc34)N(Nc3ccccc3)C2C(=O)N1c1ccccc1 (stereo not given)	0.112	-1.54	0.22	-0.624	-1.52	-1.09	-0.209 (inactive)	-0.408	-0.318	-0.854 (inactive)
O=C1O[C@H](c2ccccc2)[C@H](c2ccccc2)N2[C@H]1[C@@H](C(=O)N1CCCCCCC1)[C@]1(C(=O)Nc3ccccc31)[C@H]2c1ccc(O)cc1	0.416	0.759	0.757	-1.81	-2.71	-1.65	0.123 (inactive)	-0.536	0.385	-1.52 (inactive)
CCOC(=O)C[C@H]1[C@H](OC(=O)c2ccc(C(=O)c3ccccc3)cc2)[C@@H](NC(=O)C2CCCCC2)c2cc(OCCCO)ccc2N1C(=O)Cc1ccc(OC)cc1	0.273	0.628	0.918	-0.4	-0.631	1.06	-0.76 (inactive)	0.368	-0.812	-0.0859 (inactive)
COCCCNC(=O)[C@@]1(Cc2ccccc2I)c2ccccc2C(=O)N(Cc2ccccc2Cl)[C@H]1c1ccc(CO)cc1	-0.119	0.39	0.9	-0.36	-0.503	1.29	0.781 (inactive)	-0.778	0.148	2.16 (inactive)
Cc1ccc(S[C@]2(C(=O)O)CC(=O)N(Cc3ccccc3C(F)(F)F)[C@@H]2c2ccc(CO)cc2)cc1	0.391	-0.208	0.775	-0.804	0.393	0.143	0.998 (inactive)	0.171	-0.446	0.142 (inactive)
